RecA intein inh – Mtb RecA intein splicing inhibitors, primary screen, biochemical, fluorescence, HTS; AID 2221, 2009; inhibition, % (no concentration beside the values); cell-free RecA intein splicing; 290,000 compounds, 0.75% hits; in the data active = inhibition above about 30%;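 also: 0% = vehicle wells and 100% = reference inhibitor control wells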
Target sequence (P9WHJ3 whole entry, looked up): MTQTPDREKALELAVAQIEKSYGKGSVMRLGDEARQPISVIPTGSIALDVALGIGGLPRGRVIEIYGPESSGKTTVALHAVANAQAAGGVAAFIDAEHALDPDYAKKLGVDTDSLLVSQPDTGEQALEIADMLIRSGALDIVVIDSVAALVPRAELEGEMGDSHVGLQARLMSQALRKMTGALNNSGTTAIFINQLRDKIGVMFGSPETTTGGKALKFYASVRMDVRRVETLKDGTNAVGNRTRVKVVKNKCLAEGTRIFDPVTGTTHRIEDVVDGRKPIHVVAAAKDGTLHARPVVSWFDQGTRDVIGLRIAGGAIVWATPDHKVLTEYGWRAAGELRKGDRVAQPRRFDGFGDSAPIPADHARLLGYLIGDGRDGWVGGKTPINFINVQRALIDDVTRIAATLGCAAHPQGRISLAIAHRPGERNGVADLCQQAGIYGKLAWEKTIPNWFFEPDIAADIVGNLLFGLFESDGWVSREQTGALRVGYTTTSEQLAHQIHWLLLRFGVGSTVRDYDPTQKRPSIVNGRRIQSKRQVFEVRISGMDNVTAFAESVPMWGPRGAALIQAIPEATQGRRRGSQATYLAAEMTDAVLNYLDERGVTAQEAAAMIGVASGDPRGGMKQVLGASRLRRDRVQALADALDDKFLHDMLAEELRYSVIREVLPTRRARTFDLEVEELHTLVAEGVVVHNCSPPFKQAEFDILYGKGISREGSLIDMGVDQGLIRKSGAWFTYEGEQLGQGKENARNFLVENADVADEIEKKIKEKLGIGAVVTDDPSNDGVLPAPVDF
SSB-PriA inh – inhibitors of Klebsiella pneumoniae PriA binding to SSB C-terminal tail, primary screen, biochemical, AlphaScreen; PriA–SSB C-terminal tail interaction (Klebsiella pneumoniae); AlphaScreen SSBct-PriA binding, biotinylated peptide; inhibition, % at 33 µM; 430,000 compounds, 0.6% hits; AID 1272365, 2023; in the data active = inhibition mostly above about 37%, no sharp cut-off; inactive = mostly below about 20%;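 also: plate controls were negative control peptide for no effect and reference peptide for full effect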
PrP 5UTR inh – inhibition of PrP 5' UTR reporter expression | cell-based PrP 5' UTR mRNA reporter, plate reader | inhibition, % (test concentration not listed) | 340,000 compounds, 0.35% hits | AID 488862, 2010; in the data active = inhibition above about 52%; also: 0 = median of the neutral control wells
PrPC TRFRET – inhibitors of human cell surface prion protein PrPC, primary screen, cell-based, TR-FRET; Major prion protein (Homo sapiens), P04156; TR-FRET read-out; inhibition, % at 13.8 µM; 370,000 compounds, 0.43% hits; AID 720596, 2013; in the data active = inhibition above about 24%; also: 0% = median of the test wells and 100% = reference compound wells
PfHsp40 rescue – rescue of yeast from PfHsp40 toxicity, primary screen, S. cerevisiae, ATP luminescence. S. cerevisiae expressing PfHsp40, growth rescue. growth rescue, % at 12.5 µM. 340,000 compounds, 0.68% hits. AID 504582, 2011; in the data active = growth rescue above about 28%, passing the limit was not always enough;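 also: yeast W303a lacking pdr1 and pdr3 grown in galactose medium; growth measured after three days at 30 °C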
BJeLR lethal – MLPCN primary cell-based screen for lethality selective to Ras in HRASV12 cells; BJeLR (HRASV12) viability, CellTiter-Glo ATP luminescence, 48 h; inhibition, % (test concentration not listed); 300,000 compounds, 0.17% hits; in the data active = inhibition above about 50%
* marks the source's active call; other numbers are inactive results; u = inconclusive; x = not tested or not shown; + = active, no number; ! = a repeat was not active. This is a sample that favours compounds with a hit; in the whole collection about 1.9% have one here.

SMILES	RecA intein inh	SSB-PriA inh	PrP 5UTR inh	PrPC TRFRET	PfHsp40 rescue	BJeLR lethal
CCN(CCCNC(=O)CC(C(=O)N1CCc2ccccc21)n1ccnc1)c1cccc(C)c1 (stereo not drawn)	1	47*	-6	-8	0	-9
Cn1nc(CN(Cc2ccco2)C(=O)C2CCN(S(C)(=O)=O)CC2)cc1C1CC1	x	-12	x	x	x	x
COc1cccc(C(=O)N(CCCn2ccnc2)c2nc3ccc(C)cc3s2)c1OC	x	41	x	x	x	x
O=C(CSc1nnc(-c2ccccn2)n1-n1cccc1)Nc1cccc(Cl)c1Cl	x	2	x	x	x	x
Cc1[nH][nH]c(=O)c1[C@@H](c1ccccc1[N+](=O)[O-])C(C#N)C#N	62*	4	-20	1	6	5
CCCC(=O)NC(c1ccc(N(C)C)cc1)c1ccc2cccnc2c1O (stereo not drawn)	7	40	37	21	410*	38
Cc1ccc(CC(=O)Nc2nnc(-c3ccco3)o2)c(C)c1	x	41*	x	x	x	x
O=C(NC[C@]1(O)CCc2ccccc2C1)Nc1ccccc1Cl	x	2	x	x	x	x
O=C(NCc1cccs1)N1CC(n2cc(-c3ccccc3)nn2)C1	x	-16	x	x	x	x
N#C/C(N=Nc1ccccc1O)=N\Nc1ccccc1O	-3	+	-29	-9	u	56*
CCC1CCCCN1S(=O)(=O)c1ccc(C(=O)Nc2nnc(-c3cccs3)o2)cc1 (stereo not drawn)	x	2	24	x	60*	x
CCOc1cc(/C=C2\COc3ccccc3C2=O)cc(Br)c1OCC(=O)N(C)C	14	10	-18	-10	0	65*
O=C(NCCc1csc(-n2cccn2)n1)c1cc(-c2ccco2)[nH]n1	x	-3	x	x	x	x
N/C(Cc1ccc(Cl)cc1Cl)=N\OC(=O)c1ccccc1F	4	x	-8	-3	156*	-4
O=C(Oc1ccc(N(C(=O)c2ccncc2)S(=O)(=O)c2cccs2)cc1)c1ccncc1	10	-3	-24	1	1	-1
COC(=O)CC1(c2ccccc2)C(=O)c2ccccc2C1=O	2	-3	-1	7	-1	-3
O=S(=O)(c1ccc(Br)cc1)N1CCN(Cc2c(O)ccc3ccccc23)CC1	x	-19	x	x	x	x
CCOC(=O)c1ccc(NC(=O)Cn2c(=O)n(Cc3nc(C)no3)c(=O)c3ccccc32)cc1	x	0	x	x	x	x
Fc1cccc(CCN2C(=S)NC[C@@H]2CC2CCCCC2)c1	2	-23	-3	8	122*	1
O=C(Cc1ccccc1)Nc1ccc(Nc2ccc(-n3cccn3)nn2)cc1	x	52*	x	x	x	x
O=C(Nc1nnc(Cc2cccs2)o1)c1ccccc1	x	28	x	x	x	x
CC(=O)NC1C(=O)N(CCN2CCOCC2)c2ccc(C)cc21 (stereo not drawn)	65*	-9	-11	x	-3	3
CSc1oc(CCS(=O)(=O)c2ccc(C)cc2)nc1S(=O)(=O)c1ccc(C)cc1	x	-6	x	x	x	x
O=C(CSCc1ccc(F)cc1)Nc1ccc(F)cc1	3	-25	-25	9	2	1
Clc1cccc(CON/C=N/c2ncnc3sccc23)c1	9	x	-10	15	812*	2
SMILES	RecA intein inh	SSB-PriA inh	PrP 5UTR inh	PrPC TRFRET	PfHsp40 rescue	BJeLR lethal
Nc1ccc(SCc2nc3cccc4c3n2CCC4)cc1	-1	44*	-16	9	2	0
CCCCCCCCOc1ccc(C2CC(=O)NC2=O)cc1 (stereo not drawn)	2	-12	-8	-2	66*	3
Cc1[nH][nH]c(=O)c1C(c1ccc(O)c([N+](=O)[O-])c1)c1c(C)[nH][nH]c1=O	-3	0	-11	-5	-2	1
Cc1nc2scc(-c3cccc(NC(=O)c4ccc(Br)o4)c3)n2c(=O)c1C	x	-23	x	x	x	x
CCn1c(SCC(=O)Nc2ccc(OC)c(OC)c2)nnc1-c1cccn(C)c1=O	x	-9	x	x	x	x
COc1ccc(S(=O)(=O)Nc2ccc3c(c2)CN(C(=O)C(C)C)CC3)cc1Cl	x	-1	x	x	x	x
O=C(O)C(=Cc1cc2c(cc1[N+](=O)[O-])OCO2)c1cc2c(cc1Br)OCO2	x	-14	-23	-8	-1	x
CC(=O)CSc1ncnc2nc[nH]c12	-4	-6	-9	10	1	2
CCN(C(=O)COc1ccc(C)c(C)c1)c1ccccc1	x	-19	x	x	x	x
CCC1=NN(C(=O)c2cccc(Br)c2)C(O)(c2ccc(Br)cc2)C1 (stereo not drawn)	18	-3	-11	8	91*	21
O=C1OC(c2ccccc2)=NC12CC2c1ccc(Cl)cc1 (stereo not drawn)	22	-16	-14	4	255*	0
Fc1cccc(/C=N/Nc2nncc3ccccc23)c1	-1	x	-3	0	-2	4
O=C1c2ccccc2C(=O)c2c1cccc2-c1ccc(/C=C2\SC(=S)N(c3ccccc3)C2=O)o1	x	-16	x	x	x	x
Oc1cc(Nc2cccnc2)cc2cccnc12	x	89*	4	-6	10	x
Cc1ccc(S(=O)(=O)NC2=C(N3CCN(c4ccccc4F)CC3)C(=O)c3ccccc3C2=O)cc1	7	65	-32	-38	-2	-1
Nc1ccc(N=Nc2ccccc2)cc1	-2	49	-51	-6	-2	-6
O=C(c1ccc(-c2ccccc2)c(F)c1)C1CCCN(C(=O)c2cncs2)C1 (stereo not drawn)	2	-7	-11	15	412*	5
c1ccc(Nc2ccccc2Nc2ccccn2)nc1	2	10	-24	6	0	1
Cc1ccc(CSc2nnc(-c3ccccn3)n2N)cc1	1	-4	x	1	x	3
O=C(NC[C@H](O)Cn1c2ccccc2c2ccccc21)NC1CCCCC1	x	-10	x	x	x	x
Nc1ccc(N(c2ccccc2)c2ccc(N)cc2)cc1	1	42*	-20	-7	-1	-6
Cc1oc(-c2ccc(F)cc2F)nc1CN1C[C@@H]2C[C@H](C1)c1cccc(=O)n1C2	x	-3	x	x	x	x
CC/C(=C/c1sc2ccc(C)cc2[n+]1CCCS(=O)(=O)[O-])SC	13	-3	x	-3	x	5
O=C(NNC(=O)c1ccc([N+](=O)[O-])o1)c1ccccc1	39*	-4	0	-16	-2	-12
CCCCCCCCCCCCSCc1ccc(O)c2ncccc12	x	53	x	x	x	x
SMILES	RecA intein inh	SSB-PriA inh	PrP 5UTR inh	PrPC TRFRET	PfHsp40 rescue	BJeLR lethal
Nc1ccc(N=Nc2ccccc2)c2cccnc12	4	59*	x	-14	1	0
Nc1ccc(S(=O)(=O)NNC(=O)C(=O)NNc2ccccc2)cc1	-13	-11	-2	20	-1	-3
CC1N(C)c2cccc3cccc(c23)N1C	0	45*	-17	-6	0	-11
CCN(CC)S(=O)(=O)c1ccc(/C(O)=C2/C(=O)C(=O)N(CCOC)C2c2ccccc2)cc1 (stereo not drawn)	-1	x	-9	-3	97*	-11
O=C(O)CC/C(=N/Nc1ccc([N+](=O)[O-])cc1)C(=O)O	1	x	-20	10	135*	4
COc1ccc(NC(=O)CCCN2C(=O)CN(C)C2=O)c(OC)c1	x	57*	-23	1	0	x
Cn1c(=O)c2c(SCC(=O)N3CCOCC3)nc(-c3ccc(Br)cc3)nc2n(C)c1=O	x	-7	x	x	x	x
C=CCSc1ncc(-c2ccc(OC)cc2)n1-c1cccc(Cl)c1	x	32*	x	x	x	x
COc1cc(OC)cc(C(=O)NNC(=O)c2ccccn2)c1	3	-1	-67	25*	-2	11
CC1C(=O)N2CCCc3cc(NC(=O)c4cccc(Br)c4)cc1c32 (stereo not drawn)	x	0	x	x	x	x
